Data taken from the supplement of paper PMC9262897, “Low-cost anti-mycobacterial drug discovery using engineered E. coli” (Nature Communications, 2022).
Where a name gives a salt, the structure may show the parent alone. ± gives the standard deviation of the averaged measurements.

How the values were obtained:
Test in all cases: growth (OD600 after 10 h); higher = more growth (less inhibition)
[1] = system: E. coli TESEC Alr+ wild-type control; conditions: compound 0.1 mM; raw OD600 reference: median of DMSO wells 0.241, cell-free background 0.041
Procedure: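 TESEC Mtb Alr E. coli, or the Alr+ wild-type control, in 384-well plates with Prestwick library compounds at 0.1 mM and 1% DMSO, across arabinose induction levels of 1E3 to 1E7 nM. Growth is read as OD600 after 10 h at 37 °C in triplicate biological replicates.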

E. coli TESEC Mtb Asd = conditions: compound 0.1 mM
Procedure: (§1)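 TESEC E. coli strains in which the native enzyme is deleted and replaced by arabinose-inducible Mtb Asd, DapB, CysH or TrpD, each grown in its selective medium. Strains were screened against the Prestwick library at 0.1 mM and 1% DMSO in 384-well format at low and high arabinose induction. Growth is read as OD600 after 10 h in triplicate.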

E. coli TESEC Mtb DapB = conditions: compound 0.1 mM
Procedure: as §1

E. coli TESEC Mtb Alr = conditions: compound 0.1 mM
Procedure: (§2)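 TESEC Mtb Alr E. coli (ΔaraC ΔtolC ΔentC Δalr ΔdadX, arabinose-inducible Mtb Alr) or the Alr+ wild-type control strain, grown in defined M9-fructose medium without D-alanine in 96-well plates with Prestwick library compounds at 0.1 mM and 1% DMSO. Low Alr induction is 0.1 µM arabinose and high induction is 10 mM arabinose.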

[2] = system: E. coli TESEC Alr+ wild-type control; conditions: compound 0.1 mM; raw OD600 reference: median of DMSO wells 0.49, cell-free background 0.052
Procedure: as §2

[3] = arabinose induction (level): High, raw OD600 reference: median of DMSO wells 0.331, cell-free background 0.041
[4] = arabinose induction (level): Low, raw OD600 reference: median of DMSO wells 0.417, cell-free background 0.041
[5] = arabinose induction (level): High, raw OD600 reference: median of DMSO wells […], cell-free background 0.041
[6] = arabinose induction (level): Low, raw OD600 reference: median of DMSO wells 0.227, cell-free background 0.041
[7] = arabinose 100 nM, raw OD600 reference: median of DMSO wells 0.413, cell-free background 0.052
[8] = arabinose 10000000 nM, raw OD600 reference: median of DMSO wells […], cell-free background 0.052

Compound | growth [1] | growth (E. coli TESEC Mtb Asd; [3]) | growth (E. coli TESEC Mtb Asd; [4]) | growth (E. coli TESEC Mtb DapB; [5]) | growth (E. coli TESEC Mtb DapB; [6]) | growth (E. coli TESEC Mtb Alr; [7]) | growth (E. coli TESEC Mtb Alr; [8]) | growth [2]
Cc1ncc([N+](=O)[O-])n1CC(C)O (stereo unspecified) [Secnidazole] | 0.2401 ± 0.001 | 0.369 ± 0.026 | 0.466 ± 0.031 | 0.2001 ± 0.001 | 0.216 ± 0.024 | 0.4049 ± 0.0029 | 0.327 ± 0.0064 | –
Clc1ccc(CSC(Cn2ccnc2)c2ccc(Cl)cc2Cl)cc1 (stereo unspecified) [Sulconazole nitrate] | 0.0579 ± 0.0028 | 0.0615 ± 0.0029 | 0.0557 ± 0.0015 | – | – | 0.0787 ± 0.039 | 0.0898 ± 0.0077 | 0.0607 ± 0.0028
CCC[C@H](N[C@@H](C)C(=O)N1[C@H](C(=O)O)C[C@@H]2CCCC[C@@H]21)C(=O)OCC [Perindopril] | 0.252 ± 0.01 | 0.225 ± 0.016 | 0.392 ± 0.033 | – | – | 0.431 ± 0.0091 | 0.325 ± 0.0072 | 0.555 ± 0.1
Cc1c(NC(C)C)c(=O)n(-c2ccccc2)n1C [Isopyrin hydrochloride] | 0.2426 ± 0.0023 | 0.29 ± 0.04 | 0.429 ± 0.036 | 0.218 ± 0.019 | 0.268 ± 0.032 | 0.393 ± 0.0061 | 0.351 ± 0.016 | –
Cn1cnc([N+](=O)[O-])c1Sc1ncnc2[nH]cnc12 [Azathioprine] | 0.126 ± 0.017 | 0.347 ± 0.045 | 0.261 ± 0.043 | 0.202 ± 0.016 | 0.226 ± 0.019 | 0.312 ± 0.029 | 0.175 ± 0.0061 | –
CCCCC(CC)CN1CN(CC(CC)CCCC)CC(C)(N)C1 (stereo unspecified) [Hexetidine] | 0.219 ± 0.015 | 0.309 ± 0.022 | 0.373 ± 0.059 | – | – | 0.173 ± 0.21 | 0.0486 ± 0.0013 | –
NNCCc1ccccc1 [Phenelzine sulfate] | 0.221 ± 0.0075 | 0.389 ± 0.044 | 0.4 ± 0.024 | – | – | 0.0532 ± 0.007 | 0.0708 ± 0.0023 | 0.399 ± 0.017
N=C(N=C(N)N)N1CCOCC1 [Moroxidine hydrochloride] | 0.255 ± 0.02 | 0.366 ± 0.025 | 0.404 ± 0.032 | 0.203 ± 0.0065 | 0.245 ± 0.053 | 0.404 ± 0.011 | 0.355 ± 0.033 | –
Cc1c(C)c2c(c(C)c1O)CCC(C)(C(=O)O)O2 (stereo unspecified) [Trolox] | 0.247 ± 0.0084 | 0.272 ± 0.097 | 0.32 ± 0.15 | 0.242 ± 0.0084 | 0.222 ± 0.021 | 0.405 ± 0.0096 | 0.316 ± 0.024 | –
CC[N+](C)(C)c1cccc(O)c1 [Edrophonium chloride] | 0.258 ± 0.011 | 0.384 ± 0.013 | 0.403 ± 0.013 | 0.203 ± 0.017 | 0.27 ± 0.098 | 0.401 ± 0.015 | 0.346 ± 0.029 | –
CCOC(=O)[C@H](CCc1ccccc1)N[C@H]1CCc2ccccc2N(CC(=O)O)C1=O [Benazepril HCl] | 0.245 ± 0.011 | 0.293 ± 0.042 | 0.36 ± 0.066 | – | – | 0.0476 ± 0.0029 | 0.331 ± 0.015 | 0.559 ± 0.042
CCC1(c2ccccc2)C(=O)NCNC1=O [Primidone] | 0.243 ± 0.011 | 0.448 ± 0.024 | 0.463 ± 0.043 | – | – | 0.408 ± 0.015 | 0.333 ± 0.0042 | 0.567 ± 0.028
Nc1ccn([C@H]2CC[C@@H](CO)O2)c(=O)n1 [Zalcitabine] | 0.246 ± 0.0044 | 0.288 ± 0.037 | 0.407 ± 0.035 | – | – | 0.409 ± 0.016 | 0.353 ± 0.02 | 0.4783 ± 0.0003
Cc1nc(=O)c2cc(CN(C)c3ccc(C(=O)N[C@@H](CCC(=O)O)C(=O)O)s3)ccc2[nH]1 [Raltitrexed] | 0.229 ± 0.012 | 0.269 ± 0.05 | 0.4225 ± 0.0017 | – | – | 0.409 ± 0.016 | 0.322 ± 0.011 | 0.606 ± 0.055
COc1ccc(C(=O)c2ccccc2O)c(O)c1 [Dioxybenzone] | 0.125 ± 0.0069 | 0.261 ± 0.022 | 0.197 ± 0.0098 | 0.183 ± 0.014 | 0.23 ± 0.016 | 0.352 ± 0.05 | 0.152 ± 0.014 | –
CN1CCCN(C(c2ccccc2)c2ccc(Cl)cc2)CC1 (stereo unspecified) [Homochlorcyclizine dihydrochloride] | 0.189 ± 0.0068 | 0.123 ± 0.011 | 0.152 ± 0.015 | 0.169 ± 0.0068 | 0.215 ± 0.039 | 0.413 ± 0.0053 | 0.118 ± 0.018 | –
O=P(O)(O)C(O)(Cc1cccnc1)P(=O)(O)O [Risedronic acid monohydrate] | 0.247 ± 0.0087 | 0.278 ± 0.053 | 0.376 ± 0.05 | – | – | 0.426 ± 0.015 | 0.277 ± 0.011 | 0.608 ± 0.083
CN(C)c1ccc(O)c2c1C[C@H]1C[C@H]3[C@H](N(C)C)C(=O)C(C(N)=O)=C(O)[C@@]3(O)C(=O)C1=C2O [Minocycline hydrochloride] | 0.0402 ± 0.00064 | 0.06847 ± 0.00055 | 0.0692 ± 0.0029 | – | – | 0.0623 ± 0.0026 | 0.0637 ± 0.0055 | 0.0527 ± 0.00085
CC(=O)S[C@@H]1CC2=CC(=O)CC[C@]2(C)[C@H]2CC[C@@]3(C)[C@@H](CC[C@@]34CCC(=O)O4)[C@H]12 [Spironolactone] | 0.121 ± 0.0068 | 0.167 ± 0.021 | 0.313 ± 0.041 | – | – | 0.389 ± 0.026 | 0.0959 ± 0.016 | 0.331 ± 0.022
